Data: PubChem BioAssay
The other results are listed elsewhere or left out. Calls of active or inactive are those of the source. Cut-off read from the data, not from the text of the source, unless noted: active = activation above about 22%; inactive = the rest.

How the values were obtained:
[1] = blockers of IL-6 STAT3 signaling – U3A cells, luciferase, luminescence, confirmation (AID 1265;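 active = inhibition above the hit cutoff computed for the primary STAT3 screen, cut at about 44% in these data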;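 note: 0% = IL-6 plus DMSO and 100% = IL-6 plus nifuroxazide control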); settings: IL-6 STAT3 luciferase reporter, at 5.7 µM, active compounds read high, cell line lacks STAT1
[2] = inhibition of TNF-alpha-driven NF-kB transcription – cell-based, HEK293T, luciferase, TNF-alpha stimulus, counter-screen for STAT3 inhibitor project, confirmation (AID 1308;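 active = inhibition above the mean of solvent-only control wells plus 3 SD, cutoff set per campaign, cut at about 13% in these data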;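 note: 0% = TNF-alpha with DMSO and 100% = TNF-alpha with MG high control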); settings: HEK293T NF-kB luciferase reporter, TNF-alpha induced; at 5.7 µM; active compounds read high
[3] = inhibition of STAT1-driven transcription – cell-based, NIH 3T3, luciferase luminescence, IFN-gamma, counter-screen for STAT3 inhibitor project, confirmation (AID 1317;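 active = inhibition above the mean plus 3 SD of solvent-only control wells, limit set per screening run, cut at about 16% in these data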;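 note: 0% = DMSO with IFN-gamma and 100% = nifuroxazide control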); settings: NIH 3T3 STAT1-luciferase reporter, IFN-gamma induced, at 5.7 µM, active compounds read high
[4] = StAR promoter reporter inhibitors, counter-screen for LRH-1 inverse agonist project, cell-based, luminescence, high throughput (AID 651611; in the data active = inhibition above about 28%); settings: StAR promoter luciferase reporter counterscreen, at 3.6 µM, active compounds read high
[5] = target: Nuclear receptor subfamily 5 group A member 2 (Homo sapiens) (UniProt O00482); assay: NR5A2 activity suppression in reporter cells – cell-based, luminescence, confirmation (AID 651613; in the data active = inhibition above about 42%;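 note: HEK293T cells co-transfected with LRH-1 and StAR promoter luciferase reporter; 0% = vehicle wells and 100% = parental cells lacking receptor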); settings: cell-based LRH-1 luciferase reporter, inverse agonism; at 3.6 µM; active compounds read high
Chain of Nuclear receptor subfamily 5 group A member 2 (Homo sapiens) (O00482 whole entry, looked up): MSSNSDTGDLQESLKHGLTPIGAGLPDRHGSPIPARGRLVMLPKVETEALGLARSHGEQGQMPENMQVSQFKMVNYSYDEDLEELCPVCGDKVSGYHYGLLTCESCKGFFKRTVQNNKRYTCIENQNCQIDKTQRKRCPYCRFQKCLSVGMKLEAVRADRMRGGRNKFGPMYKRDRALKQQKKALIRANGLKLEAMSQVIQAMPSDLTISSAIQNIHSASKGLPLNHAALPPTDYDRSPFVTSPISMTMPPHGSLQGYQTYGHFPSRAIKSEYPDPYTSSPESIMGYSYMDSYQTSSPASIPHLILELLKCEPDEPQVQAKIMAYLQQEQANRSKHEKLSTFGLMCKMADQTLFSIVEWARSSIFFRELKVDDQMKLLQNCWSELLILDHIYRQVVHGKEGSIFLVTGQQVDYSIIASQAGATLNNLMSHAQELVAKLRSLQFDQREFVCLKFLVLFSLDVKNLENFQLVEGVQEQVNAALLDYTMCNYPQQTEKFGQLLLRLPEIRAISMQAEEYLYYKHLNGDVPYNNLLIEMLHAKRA

[6] = target: Steroidogenic factor 1 (Homo sapiens) (UniProt Q13285); assay: inverse agonism at SF1 nuclear receptor – cell-based, luminescence, high throughput, counter-screen for LRH-1 inverse agonist project (AID 651614; in the data active = inhibition above about 44%;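 note: cells cotransfected with StAR promoter reporter and SF1 expression vector; 0% = vehicle on cells with receptor and 100% = vehicle on cells lacking receptor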); settings: cell-based SF1 luciferase reporter, at 3.6 µM, active compounds read high
Chain of Steroidogenic factor 1 (Homo sapiens) (Q13285 whole entry, looked up, the tested form may be a part): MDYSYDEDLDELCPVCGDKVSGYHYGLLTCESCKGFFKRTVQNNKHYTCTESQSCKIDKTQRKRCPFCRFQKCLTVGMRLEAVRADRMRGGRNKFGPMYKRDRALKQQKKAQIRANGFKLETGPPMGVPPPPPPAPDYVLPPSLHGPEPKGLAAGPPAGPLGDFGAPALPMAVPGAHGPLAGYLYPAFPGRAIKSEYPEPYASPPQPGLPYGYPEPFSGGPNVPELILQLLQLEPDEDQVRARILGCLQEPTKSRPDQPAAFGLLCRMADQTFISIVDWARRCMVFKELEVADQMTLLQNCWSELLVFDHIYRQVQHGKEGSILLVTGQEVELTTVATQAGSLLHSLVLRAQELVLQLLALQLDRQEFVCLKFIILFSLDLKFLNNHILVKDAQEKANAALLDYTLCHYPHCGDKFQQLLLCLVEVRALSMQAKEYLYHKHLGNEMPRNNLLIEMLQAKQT

[7] = compounds suppressing VP16-driven luciferase signal – cell-based, luminescence, high throughput, counter-screen for LRH-1 inverse agonist project (AID 651615; in the data active = inhibition above about 33%); settings: Gal4-VP16 luciferase reporter cells, at 3.6 µM, active compounds read high
[8] = VP16-driven transactivation reporter suppression – cell-based, luminescence, HEK293, counter-screen for COUP-TFII antagonist project (AID 687007; in the data active = inhibition above about 13%); settings: HEK293 Gal4-VP16 luciferase reporter, at 8.5 µM, active compounds read high
[9] = target: COUP transcription factor 2 (Homo sapiens) (UniProt P24468); assay: retest of COUP-TFII reporter suppressors – cell-based, luciferase reporter, HEK293, triplicate, confirmation (AID 687008;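 active = mean inhibition over three repeats above a set limit taken from the earlier primary screen, cut at about 38% in these data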;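 note: 100% = cells given the luciferase reporter alone without the COUP-TF2 vector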); settings: HEK293 NGFI-A luciferase reporter, luminescence; at 8.5 µM; active compounds read high
Chain of COUP transcription factor 2 (Homo sapiens) (P24468 whole entry, looked up): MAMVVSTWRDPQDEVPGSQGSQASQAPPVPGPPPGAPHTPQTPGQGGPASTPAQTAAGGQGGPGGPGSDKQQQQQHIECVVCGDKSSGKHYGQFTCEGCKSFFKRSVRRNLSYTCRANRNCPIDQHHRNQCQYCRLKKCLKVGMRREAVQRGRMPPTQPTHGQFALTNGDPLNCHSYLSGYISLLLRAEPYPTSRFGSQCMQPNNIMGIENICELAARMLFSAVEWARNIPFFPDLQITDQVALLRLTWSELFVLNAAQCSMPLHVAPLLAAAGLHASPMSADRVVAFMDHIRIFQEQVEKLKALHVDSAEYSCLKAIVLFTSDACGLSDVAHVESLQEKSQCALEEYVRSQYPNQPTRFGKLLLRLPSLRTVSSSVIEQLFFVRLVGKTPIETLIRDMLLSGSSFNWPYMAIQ

[10] = target: Oxysterols receptor LXR-beta (Homo sapiens) (UniProt P55055); assay: nonspecific reporter activation via LXR – cell-based, luminescence, HEK293, H. contortus campaign, counter-screen for hcDAF-12 agonist project, confirmation (AID 743027;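 active = mean percent activation of the reporter above a cutoff set as the average over tested compounds plus their standard deviation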); settings: HEK293 Gal4-LXR tk-luc reporter, 24 h, at 6.8 µM, active compounds read high, normalized: DMSO 0%, positive control 100%
[11] = system: Nuclear hormone receptor DAF-12 (Haemonchus contortus); assay: hcDAF-12 luciferase reporter activation, retest – cell-based, luminescence, HEK293, lit1-tk-luc, triplicate, confirmation (AID 743032;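 active = mean activation across triplicate tests above the threshold derived from the earlier primary screen, cut at about 5.5% in these data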;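 note: 0% = DMSO only wells and 100% = 3 µM Δ7-dafachronic acid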); settings: HEK293 hcDAF-12 lit1-tk-luc reporter, at 6.8 µM, active compounds read high, % of Δ7-dafachronic acid response
[12] = target: Peroxisome proliferator-activated receptor gamma (Homo sapiens) (UniProt P37231); assay: retested PPARg-SRC-2 recruitment enhancers – biochemical, HTS, confirmation (AID 1297); settings: biochemical SRC-2 recruitment by PPARgamma; at 8 µM; active compounds read high;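 note: 0% = vehicle alone and 100% = reference agonist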
Chain of Peroxisome proliferator-activated receptor gamma (Homo sapiens) (P37231 whole entry, looked up): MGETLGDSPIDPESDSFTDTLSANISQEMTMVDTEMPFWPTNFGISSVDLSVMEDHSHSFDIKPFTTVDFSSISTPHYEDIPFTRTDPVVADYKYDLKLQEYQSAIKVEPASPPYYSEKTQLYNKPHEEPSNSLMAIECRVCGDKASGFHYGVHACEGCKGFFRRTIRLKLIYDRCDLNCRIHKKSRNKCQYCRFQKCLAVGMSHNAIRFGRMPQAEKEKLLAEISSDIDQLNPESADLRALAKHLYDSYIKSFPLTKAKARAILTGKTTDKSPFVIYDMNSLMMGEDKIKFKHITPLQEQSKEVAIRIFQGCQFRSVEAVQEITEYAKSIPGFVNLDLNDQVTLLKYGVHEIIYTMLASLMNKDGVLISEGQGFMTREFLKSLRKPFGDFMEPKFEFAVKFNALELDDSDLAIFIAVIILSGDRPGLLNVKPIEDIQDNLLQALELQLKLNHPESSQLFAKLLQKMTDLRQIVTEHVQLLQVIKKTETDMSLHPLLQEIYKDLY

[13] = target: Peroxisome proliferator-activated receptor gamma (Homo sapiens) (UniProt P37231); assay: retest of SRC-1 recruitment enhancers for PPARgamma – biochemical, confirmation (AID 1300; in the data active = activation above about 20%;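 note: 0% = vehicle wells and 100% = reference agonist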); settings: PPARgamma–SRC-1 coactivator recruitment biochemical assay; at 8 µM; active compounds read high
[14] = target: Peroxisome proliferator-activated receptor gamma (Homo sapiens) + Nuclear receptor coactivator 3 (Homo sapiens) (UniProt P37231+Q9Y6Q9); assay: agonists promoting SRC-3 binding to PPARgamma – biochemical, confirmation (AID 1301; in the data active = activation above about 24%;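 note: 0% = vehicle wells and 100% = reference agonist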); settings: biochemical PPARgamma-SRC-3 coactivator recruitment, agonist mode; at 8 µM; active compounds read high
Chain of Peroxisome proliferator-activated receptor gamma (Homo sapiens) + Nuclear receptor coactivator 3 (Homo sapiens) (P37231 whole entry, looked up): as above
Chain of Peroxisome proliferator-activated receptor gamma (Homo sapiens) + Nuclear receptor coactivator 3 (Homo sapiens) (Q9Y6Q9 whole entry, looked up): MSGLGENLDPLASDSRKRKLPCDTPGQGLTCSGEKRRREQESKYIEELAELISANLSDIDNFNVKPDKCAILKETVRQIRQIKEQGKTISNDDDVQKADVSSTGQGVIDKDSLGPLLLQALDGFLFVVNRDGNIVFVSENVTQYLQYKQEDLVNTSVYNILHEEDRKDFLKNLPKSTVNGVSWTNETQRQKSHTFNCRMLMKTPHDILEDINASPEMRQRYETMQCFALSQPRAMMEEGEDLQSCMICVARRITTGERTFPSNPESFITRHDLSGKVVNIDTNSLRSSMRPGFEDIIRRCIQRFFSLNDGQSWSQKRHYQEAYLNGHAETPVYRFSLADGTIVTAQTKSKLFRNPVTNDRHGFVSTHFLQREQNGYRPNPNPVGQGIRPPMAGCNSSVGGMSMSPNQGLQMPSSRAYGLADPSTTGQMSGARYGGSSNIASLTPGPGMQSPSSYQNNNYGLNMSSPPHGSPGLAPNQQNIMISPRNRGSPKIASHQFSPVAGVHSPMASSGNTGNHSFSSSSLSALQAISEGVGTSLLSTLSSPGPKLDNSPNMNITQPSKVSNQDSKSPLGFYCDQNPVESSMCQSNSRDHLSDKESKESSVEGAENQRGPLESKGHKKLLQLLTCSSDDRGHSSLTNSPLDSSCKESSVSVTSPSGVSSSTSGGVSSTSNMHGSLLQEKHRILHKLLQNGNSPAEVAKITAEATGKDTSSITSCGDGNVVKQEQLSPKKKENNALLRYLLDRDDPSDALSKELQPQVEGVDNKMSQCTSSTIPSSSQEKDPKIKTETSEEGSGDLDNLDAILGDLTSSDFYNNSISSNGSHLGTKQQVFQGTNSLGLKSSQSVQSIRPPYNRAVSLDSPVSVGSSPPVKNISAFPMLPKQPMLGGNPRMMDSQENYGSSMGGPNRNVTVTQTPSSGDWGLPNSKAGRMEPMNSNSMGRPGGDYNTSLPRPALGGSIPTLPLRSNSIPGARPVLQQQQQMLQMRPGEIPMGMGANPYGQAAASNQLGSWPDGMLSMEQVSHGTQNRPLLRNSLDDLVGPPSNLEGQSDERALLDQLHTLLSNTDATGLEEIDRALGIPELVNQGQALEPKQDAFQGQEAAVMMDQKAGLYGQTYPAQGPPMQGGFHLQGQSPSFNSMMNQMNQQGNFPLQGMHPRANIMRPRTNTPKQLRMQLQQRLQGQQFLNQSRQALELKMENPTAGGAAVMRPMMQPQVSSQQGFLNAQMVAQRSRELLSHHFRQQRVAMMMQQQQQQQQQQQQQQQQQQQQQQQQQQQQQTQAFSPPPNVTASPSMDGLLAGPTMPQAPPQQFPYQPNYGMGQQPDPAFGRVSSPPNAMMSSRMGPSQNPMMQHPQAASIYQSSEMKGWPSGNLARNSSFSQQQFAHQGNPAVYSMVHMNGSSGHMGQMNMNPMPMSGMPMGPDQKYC

[15] = target: Galanin receptor type 2 (Homo sapiens) (UniProt O43603); assay: blockers of human galanin receptor 2 – cell-based, confirmation (AID 866; in the data active = inhibition above about 27%;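 note: cells stimulated with galanin at about its EC80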); settings: GALR2-expressing cells, antagonist mode, at 4 µM, active compounds read high
Chain of Galanin receptor type 2 (Homo sapiens) (O43603 whole entry, looked up): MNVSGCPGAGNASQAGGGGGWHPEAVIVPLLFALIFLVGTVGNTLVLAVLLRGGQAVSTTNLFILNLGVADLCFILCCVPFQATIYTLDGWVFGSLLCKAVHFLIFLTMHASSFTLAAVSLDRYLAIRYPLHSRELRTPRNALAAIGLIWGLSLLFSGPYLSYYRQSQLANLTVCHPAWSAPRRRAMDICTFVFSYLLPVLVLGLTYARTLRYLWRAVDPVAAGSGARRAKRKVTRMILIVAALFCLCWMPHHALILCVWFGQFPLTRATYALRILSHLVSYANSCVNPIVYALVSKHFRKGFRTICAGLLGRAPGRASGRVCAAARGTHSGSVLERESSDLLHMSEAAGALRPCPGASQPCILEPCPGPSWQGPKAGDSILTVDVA

[16] = nonspecific BLA reporter inhibition – CHO NFAT-bla cells, FRET readout, counter-screen for GALR2 antagonist project, confirmation (AID 867;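 active = inhibition above the mean inhibition across tested compounds plus 3 SD, cut at about 27% in these data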;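 note: 0% = 500 nM thapsigargin stimulated wells and 100% = unstimulated BSA only wells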); settings: beta-lactamase FRET, thapsigargin-stimulated, at 4.2 µM, active compounds read high
[17] = target: Sphingosine 1-phosphate receptor 4 (Homo sapiens) (UniProt O95977); assay: blockers of human S1P4 signalling – cell-based, confirmation (AID 1524; in the data active = inhibition above about 30%); settings: S1P4-expressing cell line, antagonist mode, reporter read-out; at 4.98 µM; active compounds read high
[18] = target: Neuropeptide Y receptor type 2 (Homo sapiens) (UniProt P49146); assay: human Y2 receptor positive modulation or activation – cell-based, confirmation (AID 1539; in the data active = activation above about 33%); settings: cell-based NPY-Y2 potentiator/agonist assay; at 3.6 µM; active compounds read high
Chain of Neuropeptide Y receptor type 2 (Homo sapiens) (P49146 whole entry, looked up): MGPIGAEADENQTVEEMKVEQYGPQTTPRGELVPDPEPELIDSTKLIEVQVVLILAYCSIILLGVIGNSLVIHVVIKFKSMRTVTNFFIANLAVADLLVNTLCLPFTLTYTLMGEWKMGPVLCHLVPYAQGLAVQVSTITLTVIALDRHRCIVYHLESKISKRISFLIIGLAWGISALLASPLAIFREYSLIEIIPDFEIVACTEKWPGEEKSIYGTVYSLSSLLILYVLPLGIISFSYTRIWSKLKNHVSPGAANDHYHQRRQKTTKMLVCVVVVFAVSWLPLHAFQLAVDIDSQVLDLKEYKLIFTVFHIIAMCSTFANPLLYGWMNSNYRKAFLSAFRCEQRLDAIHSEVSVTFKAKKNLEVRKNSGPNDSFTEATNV

[19] = target: Sphingosine 1-phosphate receptor 1 (Homo sapiens) (UniProt P21453); assay: blockade of human S1P1 receptor – cell-based, counter-screen for S1P4 antagonist project (AID 1564; in the data active = inhibition above about 40%;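 note: receptor stimulated with S1P near its EC80; 0% = agonist stimulated wells and 100% = vehicle only wells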); settings: cell-based S1P1 antagonist counterscreen, at 4.98 µM, active compounds read high
[20] = target: Neuropeptide Y receptor type 1 (Homo sapiens) (UniProt P25929); assay: human Y1 receptor positive modulation or activation – cell-based, fluorescence, counter-screen for NPY-Y2 potentiator project (AID 1651; in the data active = activation above about 45%;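 note: cells stimulated with submaximal NPY then isoproterenol with phosphodiesterase inhibitor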); settings: Y1 HEK293-CNG cells, membrane potential fluorescence; at 3.6 µM; active compounds read high
Chain of Neuropeptide Y receptor type 1 (Homo sapiens) (P25929 whole entry, looked up): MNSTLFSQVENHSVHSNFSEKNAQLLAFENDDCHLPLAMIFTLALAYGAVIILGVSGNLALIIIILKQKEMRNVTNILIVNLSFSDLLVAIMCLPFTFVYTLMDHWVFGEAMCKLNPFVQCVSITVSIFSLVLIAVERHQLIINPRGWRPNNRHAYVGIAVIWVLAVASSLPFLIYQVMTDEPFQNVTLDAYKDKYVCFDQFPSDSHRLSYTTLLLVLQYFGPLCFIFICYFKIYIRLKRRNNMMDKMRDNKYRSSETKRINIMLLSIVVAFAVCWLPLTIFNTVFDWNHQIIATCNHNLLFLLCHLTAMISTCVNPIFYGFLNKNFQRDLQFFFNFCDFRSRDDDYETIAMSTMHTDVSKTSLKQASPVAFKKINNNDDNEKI

[21] = target: Neuropeptide Y receptor type 1 (Homo sapiens) (UniProt P25929); assay: human Y1 receptor agonism, CNGC membrane potential – cell-based, fluorescence, selectivity assay for NPY-Y2 potentiator project (AID 1702;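 active = activation above the mean of DMSO-only control wells plus 3 SD, cut at about 18% in these data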;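 note: cells stimulated with 1 µM isoproterenol plus the PDE inhibitor Ro 20-1724; 0% = isoproterenol with DMSO and no NPY and 100% = 40 nM NPY; Y1 agonists lower the membrane potential dye signal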); settings: HEK293 Y1-CNGC, at 3.6 µM, active compounds read high
[22] = blockers of isoproterenol-driven CNG channel signal – cell-based, HEK293-CNG parental, membrane potential fluorescence, counter-screen for NPY-Y2 potentiator project (AID 1703;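 active = inhibition above the control-well mean plus 3 SD of those wells, cut at about 22% in these data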;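 note: 0% = DMSO with isoproterenol and 100% = DMSO without isoproterenol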); settings: isoproterenol cAMP, at 3.6 µM, active compounds read high
[23] = target: Neuropeptide Y receptor type 2 (Homo sapiens) (UniProt P49146); assay: agonism at human Y2 receptor without NPY – cell-based, fluorescence, counter-screen for NPY-Y2 potentiator project (AID 1710;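 active = activation above the mean of solvent-only control wells plus 3 SD, cut at about 10% in these data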;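 note: cells stimulated by isoproterenol with no NPY added so direct agonism is tested; 0% = DMSO with isoproterenol alone and 100% = NPY at EC100 plus isoproterenol; agonism lowers probe fluorescence through less cAMP and CNG channel opening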); settings: HEK293 Y2/CNGC cells, membrane potential fluorescence, agonist mode; at 3.6 µM; active compounds read high
[24] = suppression of KLF5 promoter-driven luciferase – DLD-1 cells, luminescence, confirmation (AID 1834;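 active = inhibition above a set limit taken from the earlier primary screen, cut at about 63% in these data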;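 note: 0% = DMSO wells and 100% = LY294002 at 200 µM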); settings: DLD-1 KLF5 promoter firefly luciferase reporter, at 4 µM, active compounds read high
[25] = IEC-6 intestinal cell killing – luminescence, triplicate, cytotoxicity control for KLF5 inhibitor project (AID 1905; in the data active = inhibition above about 23%;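 note: cells exposed to compounds for 48 hours before viability read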); settings: IEC-6 rat intestinal cells, viability luminescence; at 4 µM; active compounds read high
[26] = target: Oxytocin receptor (Homo sapiens) (UniProt P30559); assay: oxytocin receptor activation, retest of hits – fluorescence, CHO-OTR cells, triplicate, confirmation (AID 434963;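 active = mean activation above about 20% derived from the earlier single-dose screen, limit read from the data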;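 note: peak over minimum fluorescence ratio per well during a 100 second FLIPR read; 0% = DMSO alone and 100% = oxytocin high control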); settings: Fluo-8 calcium fluorescence, agonist, at 3 µM, active compounds read high
[27] = target: Vasopressin V1a receptor (Homo sapiens) (UniProt P37288); assay: activators of vasopressin V1R in CHO cells – cell-based, triplicate, fluorescence, counter-screen for OXTR agonist project (AID 434991;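 active = mean activation over triplicate exceeds the hit threshold set in the earlier primary screen, cut at about 20% in these data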;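 note: peak over basal fluorescence ratio within a 100 second read; 0% = DMSO alone and 100% = 3 nM vasopressin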); settings: Fluo-8 calcium fluorescence, at 3 µM, active compounds read high
[28] = target: Nuclear receptor coactivator 3 (Homo sapiens) (UniProt Q9Y6Q9); assay: NCOA3 GAL4-fusion reporter inhibition – cell-based, luminescence, quadruplicate, confirmation (AID 588792;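 active = mean inhibition over 43.08%, the solvent-only control mean plus 3 SD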;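 note: 0% = DMSO treated cells and 100% = gossypol at 36 µM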); settings: HEK293 GAL4-SRC3 luciferase reporter, at 3.6 µM, active compounds read high
[29] = system: transactivating tegument protein VP16 (Human herpesvirus 1), Gal4-VP16 luciferase reporter; assay: repression of VP16-driven luciferase reporter – cell-based, luminescence, high throughput, counter-screen for SRC3 inhibitor project (AID 588794; in the data active = inhibition above about 30%); settings: mammalian cells, at 3.6 µM, active compounds read high
[30] = target: Nuclear receptor coactivator 1 (Homo sapiens) (UniProt Q15788); assay: NCOA1 GAL4-fusion reporter inhibition – cell-based, luminescence, quadruplicate, confirmation (AID 588820;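 active = mean inhibition above 46.68%, the untreated control wells mean plus 3 SD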;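 note: 0% = DMSO wells and 100% = gossypol 36 µM treated wells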); settings: HEK293 GAL4-SRC1 luciferase reporter, at 3.6 µM, active compounds read high
[31] = repression of VP16-driven luciferase reporter – cell-based, luminescence, high throughput, counter-screen for SRC1 inhibitor project (AID 588824; in the data active = inhibition above about 25%); settings: cell-based VP16 transactivation luciferase luminescence; at 3.6 µM; active compounds read high
[32] = target: Photoreceptor-specific nuclear receptor (Homo sapiens) (UniProt Q9Y5X4); assay: retest of NR2E3-NCOR disrupting agonists – cell-based, luminescence, CHO-S two-hybrid, confirmation (AID 624378;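 active = average inhibition above a cutoff equal to the mean inhibition of all tested compounds plus one SD, cut at about 70% in these data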;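 note: 0% = DMSO in NR2E3 cells and 100% = DMSO in cells lacking NR2E3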); settings: CHO-S mammalian two-hybrid NR2E3-NCOR, luciferase luminescence; at 3.98 µM; active compounds read high
[33] = nonselective effects on VP16 transactivation – cell-based, luminescence, CHO-S, high throughput, counter-screen for NR2E3 agonist project, confirmation (AID 624379;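 active = mean inhibition above a cutoff equal to the average over all tested compounds plus one standard deviation, cut at about 70% in these data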;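 note: 0% = DMSO with VP16-transfected cells and 100% = DMSO with cells lacking VP16; higher means less reporter light so more repression of VP16 activity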); settings: CHO-S GAL4-VP16 luciferase reporter, at 3.98 µM, active compounds read high
[34] = reduced OD of V66 E. coli with T4 gene 2 phage – absorbance, RecBCD inhibitor project, confirmation (AID 651982;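 active = mean inhibition over triplicates exceeding the hit threshold derived in the original primary screen, cut at about 11% in these data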); settings: E. coli V66 + T4 2- phage, growth OD; at 11.9 µM; active compounds read high
[35] = bacterial growth inhibition – absorbance, high throughput, counter-screen for RecBCD inhibitor project (AID 651983; in the data active = inhibition above about 20%;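 note: E. coli strain V66 grown with compound alone and no phage infection; 0% = bacteria with DMSO vehicle only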); settings: E. coli viability, absorbance (OD) growth; at 11.9 µM; active compounds read high
[36] = reduced optical density, T4-challenged addAB+ bacteria – absorbance, E. coli V3065, T4 phage, counter-screen for RecBCD inhibitor project, confirmation (AID 651984;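 active = mean inhibition above the solvent-only control wells' mean plus 3 SD, cut at about 22% in these data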;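 note: higher means less bacterial growth from phage killing when AddAB is blocked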); settings: E. coli expressing H. pylori AddAB + T4 phage, OD growth; at 11.9 µM; active compounds read high; gene 2 mutant T4, recBCD-deleted host

COc1ccc(NS(=O)(=O)c2ccc(NC(=O)c3ccc(N(C)S(C)(=O)=O)cc3)cc2)cc1
active: inhibition [1] 56.6% | inhibition [5] 50.5% | inhibition [6] 46.7% | inhibition [7] 40.7% | inhibition [9] 45%
inactive: inhibition [2] 9.03% | inhibition [3] 5.2% | inhibition [4] 19.3% | inhibition [8] 8.59%

COc1ccc(-c2csc(Nc3ccccn3)n2)cc1
active: activation [11] 6.22%
inactive: inhibition [1] 15.2% | inhibition [2] -36.5% | inhibition [3] -205% | activation [10] 1.36%

COC(=O)c1ccccc1SC1CC(=O)N(c2cccc(C)c2)C1=O (stereo unspecified)
inactive: activation [12] 0.78% | activation [13] -2.36% | activation [14] 10.9%

CCN(/N=C/c1ccc(N(C)C)cc1)c1nc2ccccc2[nH]1
inactive: activation [12] 9.9% | activation [13] 6.2% | activation [14] 6.08%

Cc1cc(C)c2cc(CN(Cc3cccs3)Cc3nnnn3CC3CCCO3)c(=O)[nH]c2c1 (stereo unspecified)
inactive: activation [12] 9.95% | activation [13] 11.9% | activation [14] 15%

Cc1ccccc1-c1n[nH]c(=S)n1/N=C/c1ccc(-c2ccccc2Br)o1
active: activation [12] 33.5% | activation [13] 28.2%
inactive: activation [14] 22.5%

Cn1c(=O)cc(SCC(=O)N2CCN(C(=O)c3ccco3)CC2)c2ccccc21
inactive: activation [13] 12.7% | activation [14] 17.9%
active: activation [12] 22.2%

CC(C(=O)N1CCOCC1)N1c2cccc3cccc(c23)S1(=O)=O (stereo unspecified)
inactive: activation [12] -0.94% | activation [13] 1.12% | activation [14] 1.88%

CCN(CCCNC(=O)CSc1cc(=O)n(C)c2cc(Cl)ccc12)Cc1ccccc1
inactive: activation [13] 19.2% | activation [14] 20.4%
active: activation [12] 29.4%

CCOC(=O)C1CCN(C(=O)CSc2cc(=O)n(C)c3ccccc23)CC1
active: activation [12] 38.9% | activation [13] 22.9% | activation [14] 24.4%

O=C(NC(Nc1nc2ccc([N+](=O)[O-])cc2s1)(C(F)(F)F)C(F)(F)F)c1ccccc1
active: inhibition [15] 99.4% | inhibition [16] 69.4% | inhibition [17] 64.5% | activation [23] 22.1% | inhibition [24] 83.7% | inhibition [25] 90.4% | inhibition [28] 69.1% | inhibition [29] 84.5% | inhibition [31] 84.3% | inhibition [32] 98.5% | inhibition [33] 93.3% | inhibition [4] 82.9% | inhibition [5] 105% | inhibition [6] 93.3% | inhibition [7] 86.8% | inhibition [9] 65.9%
inactive: activation [18] 30.6% | inhibition [19] 26.4% | activation [20] -2.54% | activation [21] -9.19% | inhibition [22] -2.45% | activation [26] 13% | activation [27] 8.96% | inhibition [30] 38.7% | inhibition [34] 8% | inhibition [35] 10.7% | inhibition [36] 11.3% | inhibition [8] 6.94%
